# Experimental data as given in the supplement of paper PMC10037445.
# In all, about 2,900 compounds were measured (“NF-kB SEAP reporter activity, fold change vs agonist alone”: median about 0.99, highest 2% from about 2.6 on). The full list was thinned out, with the highest values kept by preference.
# Key:
# RAW-Dual [1] = experiment: NF-kB SEAP reporter activity, fold change vs agonist alone; higher = enhanced NF-kB activity; details: cytotoxicity flag (confluency mask): not cytotoxic
# Outline: (§1)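 Cytotoxic wells were those whose IncuCyte confluency was below 70% of agonist controls in both mask sets. The cells were RAW-Dual macrophages at 50,000 cells/well in DMEM on 384-well plates, dosed with 50 nL of library stock by pin tool, stimulated with a PRR agonist 1 h later, and kept at 37 °C, 5% CO2 for 20 hours. IRF and NF-κB reporter activity, as fold change over agonist-alone wells, came from supernatant read by QuantiLuc luminescence and QuantiBlue absorbance, respectively.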
# RAW-Dual [2] = experiment: NF-kB SEAP reporter activity, fold change vs agonist alone; cytotoxicity flag (confluency mask): not cytotoxic; library stock concentration (final ~1000-fold dilution): 10 mM; higher = enhanced NF-kB activity
# Outline: as §1
# RAW-Dual [3] = experiment: NF-kB SEAP reporter activity, fold change vs agonist alone; cytotoxicity flag (confluency mask): not cytotoxic; library stock concentration (final ~1000-fold dilution): .1 mM; higher = enhanced NF-kB activity
# Outline: as §1
# [4] = library stock concentration (final ~1000-fold dilution): 10 mM, agonist: Imiquimod (TLR7) […]
# [5] = library stock concentration (final ~1000-fold dilution): 10 mM, agonist: MPLA (TLR4) […]
# [6] = agonist: ODN 1826 (TLR9) 0.5 ug/mL
# [7] = agonist: Pam2CSK4 (TLR2/6) 0.1 ug/mL
# [8] = agonist: Pam3CSK4 (TLR2/1) 0.1 ug/mL
smiles,measurement,setting,value
Cc1sc2c(c1C)C(c1ccc(Cl)cc1)=NC(CC(N)=O)c1nnc(C)n1-2 (stereo unspecified),NF-kB SEAP reporter activity,RAW-Dual [1]; [4],1.43
same,NF-kB SEAP reporter activity,RAW-Dual [1]; [5],2.38
same,NF-kB SEAP reporter activity,RAW-Dual [2]; agonist: LPS (TLR4) 0.1 ug/mL,2.51
same,NF-kB SEAP reporter activity,RAW-Dual [2]; [6],1.97
same,NF-kB SEAP reporter activity,RAW-Dual [2]; [7],0.734
same,NF-kB SEAP reporter activity,RAW-Dual [2]; [8],1.69
CCNC(=O)CC1N=C(c2ccc(Cl)cc2)c2cc(OC)ccc2-n2c(C)nnc21 (stereo unspecified),NF-kB SEAP reporter activity,RAW-Dual [1]; [4],1.41
same,NF-kB SEAP reporter activity,RAW-Dual [1]; [5],2.47
same,NF-kB SEAP reporter activity,RAW-Dual [2]; agonist: LPS (TLR4) 0.1 ug/mL,2.57
same,NF-kB SEAP reporter activity,RAW-Dual [2]; [6],1.9
same,NF-kB SEAP reporter activity,RAW-Dual [2]; [7],0.886
same,NF-kB SEAP reporter activity,RAW-Dual [2]; [8],1.43
COc1ccc2c(c[n+](C)c3c4cc5c(cc4ccc23)OCO5)c1OC.Cl,NF-kB SEAP reporter activity,RAW-Dual [1]; [4],0.228
same,NF-kB SEAP reporter activity,RAW-Dual [1]; [5],0.224
same,NF-kB SEAP reporter activity,RAW-Dual [2]; agonist: LPS (TLR4) 0.1 ug/mL,0.278
same,NF-kB SEAP reporter activity,RAW-Dual [2]; [6],0.195
same,NF-kB SEAP reporter activity,RAW-Dual [2]; [7],0.15
same,NF-kB SEAP reporter activity,RAW-Dual [2]; [8],0.163
O=c1[nH]c2ccccc2n1C1CCN(Cc2ccc(-c3nc4cc5nc[nH]c5cc4nc3-c3ccccc3)cc2)CC1,NF-kB SEAP reporter activity,RAW-Dual [1]; [4],0.45
same,NF-kB SEAP reporter activity,RAW-Dual [1]; [5],1.05
same,NF-kB SEAP reporter activity,RAW-Dual [2]; agonist: LPS (TLR4) 0.1 ug/mL,1.2
same,NF-kB SEAP reporter activity,RAW-Dual [2]; [6],0.187
same,NF-kB SEAP reporter activity,RAW-Dual [2]; [7],0.317
same,NF-kB SEAP reporter activity,RAW-Dual [2]; [8],0.427
Br.COc1ccc2c(c1)C13CCCCC1C(C2)N(C)CC3.O (stereo unspecified),NF-kB SEAP reporter activity,RAW-Dual [1]; [5],0.902
same,NF-kB SEAP reporter activity,RAW-Dual [2]; agonist: LPS (TLR4) 0.1 ug/mL,0.802
same,NF-kB SEAP reporter activity,RAW-Dual [2]; [6],0.615
same,NF-kB SEAP reporter activity,RAW-Dual [2]; [7],0.806
same,NF-kB SEAP reporter activity,RAW-Dual [2]; [8],0.824
Br.CN1C2CC(OC(=O)C(CO)c3ccccc3)CC1C1OC12.O.O.O (stereo unspecified),NF-kB SEAP reporter activity,RAW-Dual [1]; [4],0.88
same,NF-kB SEAP reporter activity,RAW-Dual [1]; [5],1.09
same,NF-kB SEAP reporter activity,RAW-Dual [2]; agonist: LPS (TLR4) 0.1 ug/mL,0.989
same,NF-kB SEAP reporter activity,RAW-Dual [2]; [6],0.789
same,NF-kB SEAP reporter activity,RAW-Dual [2]; [7],1.04
same,NF-kB SEAP reporter activity,RAW-Dual [2]; [8],1.12
Cc1cccc(-c2ccnc3c(C(N)=O)cnn23)c1,NF-kB SEAP reporter activity,"RAW-Dual [1]; library stock concentration (final ~1000-fold dilution): .1 mM, agonist: Imiquimod (TLR7) […]",0.791
same,NF-kB SEAP reporter activity,"RAW-Dual [1]; library stock concentration (final ~1000-fold dilution): .1 mM, agonist: MPLA (TLR4) […]",1.15
same,NF-kB SEAP reporter activity,RAW-Dual [3]; agonist: LPS (TLR4) 0.1 ug/mL,1.21
same,NF-kB SEAP reporter activity,RAW-Dual [3]; [6],1.28
same,NF-kB SEAP reporter activity,RAW-Dual [3]; [7],1.25
same,NF-kB SEAP reporter activity,RAW-Dual [3]; [8],1.13
